# Compound activity as filed in PubChem BioAssay.
# Only some compounds are listed: those with a hit (about 4.7% of all), similar ones and a draw of the others.
# TRHR enhancer: allosterically enhances the human TRH receptor | enhancement, % at 2 µM | TRHR cells, fluo-8 calcium fluorescence, EC20 TRH enhancement | hit rate 0.66% among 360,000 | P34981 | AID 493056; in the data active = enhancement above about 30%; note: 0% is about no effect
# Target sequence (P34981 whole entry, looked up): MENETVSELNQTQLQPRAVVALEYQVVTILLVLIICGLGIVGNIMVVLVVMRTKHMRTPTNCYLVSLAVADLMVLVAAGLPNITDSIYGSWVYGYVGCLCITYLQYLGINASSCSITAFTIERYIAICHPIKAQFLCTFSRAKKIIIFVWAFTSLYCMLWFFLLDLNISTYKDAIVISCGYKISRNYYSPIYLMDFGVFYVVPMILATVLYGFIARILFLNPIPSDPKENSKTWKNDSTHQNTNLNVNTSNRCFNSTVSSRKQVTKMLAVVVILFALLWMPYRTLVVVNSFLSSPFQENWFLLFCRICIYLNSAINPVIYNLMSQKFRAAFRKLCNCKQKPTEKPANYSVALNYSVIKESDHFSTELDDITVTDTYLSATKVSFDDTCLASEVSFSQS
#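 Enhancer read-out: after compound pinning and an initial kinetic agonist-mode read, an EC20 of TRH (10 nM final) was injected and fluo-8 calcium signal (Ex 480/Em 530) followed at 1 s/cycle for 100 cycles in TRHR-expressing cells.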
# TRHR ag: activates the human TRH receptor. AID 493084. hit rate 0.18% among 360,000. activation, % at 2 µM. TRHR cells, calcium flux fluo-8, FDSS agonist mode. P34981; note: 0% is about no effect
#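 TRHR-expressing cells, plated overnight in medium with 10% serum, were loaded with fluo-8 calcium dye at room temperature. After a 10 s baseline, library compound was pin-added and calcium release was recorded kinetically (ex 480/em 530) as agonist response.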
# D1 ag: agonists of human D1 dopamine receptor. P21728. HEK293 T-REx D1 cells, calcium flux, agonist mode. activation, % at 2 µM. hit rate 1% among 360,000; note: 0% is about no effect
#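 Inducible HEK293 T-REx D1 cells, force-coupled to calcium signalling, were plated at 4000 cells/well with tetracycline and held overnight at 30 C. After no-wash calcium dye loading, compound-evoked calcium rise over 180 s flagged agonists.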
# D1 antagonist: antagonists of human D1 dopamine receptor; P21728; HEK293 TREx D1 cells, calcium flux, dopamine EC80; hits give low values; activity change, negative = inhibition, % at 10 µM; hit rate 3.2% among 360,000; AID 504652; in the data active = activity change below about -30%; note: % is set by controls: 0 for no effect and ±100 for the full control effect
#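 Kinetic fluorescence of a calcium dye serves as the read-out. D1-expressing Hek293 Trex cells, induced overnight at 30 C, are exposed to compound for 180 s before an EC80 dopamine addition, then read 180 s further.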
# D1 PAM: enhances dopamine response at the human D1 receptor. P21728. HEK293 TREx D1 cells, calcium flux, dopamine EC20 potentiation. potentiation, % at 10 µM. hit rate 0.036% among 360,000. AID 504651; in the data active = potentiation above about 30%; note: 0% is about no effect
# Active calls of the source: *; nt = no result shown; ! = a repeat was not active. Cut-off read from the data, not from the text of the source, unless noted: active = activation above about 30%; inactive = the rest.
SMILES,TRHR enhancer,TRHR ag,D1 ag,D1 antagonist,D1 PAM
O=C(CSc1ccc(Cl)cc1)N/N=C/c1ccc([N+](=O)[O-])o1,-2,0,9,-34*,-11
COc1ccc(CNC(=O)CCc2c(C)nc3nc(CNC(=O)OC(C)(C)C)nn3c2C)cc1,-3,1,2,4,0
N/C(=N\NC(=O)c1cccs1)c1cc2ccccc2oc1=O,3,-1,2,-13,-2
COc1ccc(CNCCC(c2ccc(C)cc2)c2ccco2)cc1 (centres undefined),5,3,92*,-7,-2
CS(=O)(=O)c1ccc(C(=O)Nc2ccc(N3CCOCC3)cc2)c(Cl)c1,-1,0,3,9,-4
CCOC(=O)C1C(=O)NC(N2CCN(Cc3ccccc3)CC2)=NC1c1ccco1 (centres undefined),0,0,1,-36*,-1
CC(C)N1CCc2c(sc(NC(=O)c3cc(-c4cccs4)nc4ccccc34)c2C(N)=O)C1,10,27,83*,0,-4
O=C(CCSCc1cccc(Cl)c1)NCCc1ccccc1,0,0,4,-4,7
O=C(CC1NCCNC1=O)Nc1ccc(Cl)c(Cl)c1 (centres undefined),-2,0,2,21,1
CCOc1cc(CNC2CCCC2)cc(Cl)c1OCc1ccc(F)cc1,24,0,102*,-7,42*
Nc1cccnc1Oc1ccc(F)cc1,3,0,0,-1,-4
COc1cc(NC(=O)c2ccc(C)cc2)ccc1NC(=O)c1cc2ccccc2o1,-4,-1,4,4,-6
CC(C)(C)C(=O)NC(n1cnc2c(N3CCOCC3)ncnc21)C(Cl)(Cl)Cl (centres undefined),-4,1,0,-34*,-5
Cc1nn(-c2ccc(F)cc2)c2nc(N)c(C#N)c(-c3ccc(O)c(O)c3)c12,-8,1,0,-46*,-9
COc1ccc(C2=NN(C(C)=O)C(c3cn(-c4ccccc4)nc3-c3cccs3)C2)cc1 (centres undefined),0,3,1,12,-2
Cc1nc2ccccc2n1C1CCN(CC(=O)NCc2ccc(F)cc2)CC1,4,-1,1,-43*,-1
Cc1cccc(N2CCN(S(=O)(=O)c3ccc(-c4ccc(=O)[nH]n4)o3)CC2)c1C,-6,0,11,-11,-4
CC(=O)c1cccc(CN2CCCC(C(=O)Nc3ccc(-c4ccco4)cc3)C2)c1 (centres undefined),-2,0,12,-46*,-11
CCOc1ccc(CCNC(=O)c2cc3cccc4c3n2CCS4)cc1,4,0,0,0,-2
CCN(C#N)c1nc(NC(C)C)nc(NC(C)(C)C)n1,16,2,51*,27,0
CCc1ccc2occ(CC(=O)Nc3ccc(OC)c(Cl)c3)c2c1,17,1,-3,-5,0
CCOc1ccc(NC(=O)CCS(=O)(=O)c2ccc(Br)cc2)cc1,-1,-3,0,-9,-5
COc1ccc(NC(=O)/C(Cl)=C(/Cl)S(=O)Cc2ccc(Cl)cc2)cn1 (centres undefined),-17,1,0,-33*,-7
Cc1cc(=O)oc2cc(OCCSCCN3CCCCC3)ccc12,-1,0,1,-37*,-4
Cc1c(Cl)cccc1Nc1nc(N)nc(CSc2nc3ccccc3s2)n1,0,1,4,-44*!,-2
SMILES,TRHR enhancer,TRHR ag,D1 ag,D1 antagonist,D1 PAM
O=C(Cn1cc(CN(Cc2ccccc2)Cc2ccccc2)nn1)Nc1cc(C(F)(F)F)ccc1Cl,0,-2,6,-21,-3
CC(NC(=O)CN1C(=O)NC2(CCc3ccccc32)C1=O)c1ccc2c(c1)OCCO2 (centres undefined),0,-1,-1,-42*,-3
O=C(Cn1c(=O)c2ccccc2n(CC(=O)Nc2ccc(Cl)cc2)c1=O)NCCc1ccccc1,-1,2,5,-1,0
COc1ccc(NC(=O)NCc2cccn2Cc2ccc(F)cc2)cc1OC,-4,-1,7,-15,-2
CC(C)CCNC(=S)Nc1ccc(Br)cc1,-2,1,13,-33*,-13
Cc1c(C(=O)NCCSCc2c(Cl)cccc2Cl)cccc1[N+](=O)[O-],4,-3,44*,-32*,-6
CCC(C)NC(=O)c1ccc(Cn2c(=O)c3cccn3c3cccnc32)cc1 (centres undefined),11,0,3,-17,5
CCN(CC)S(=O)(=O)c1ccc2c(c1)nc(CN(C)C(=O)Nc1cccc(Cl)c1)n2C,-1,1,0,10,0
Cc1ccc2c(c1)C(c1ccccc1)N(C(=O)c1ccc(S(=O)(=O)N3CCCC3)cc1)CC(=O)N2 (centres undefined),6,0,5,-29,-1
CCCCNC(=O)c1ccc2c(OCC)n(CCCC)nc2c1,-4,-1,0,-1,-3
Cc1nn(CCC(=O)NCc2cccc(Br)c2)c(=O)c2nn(-c3ccccc3)c(C)c12,1,-1,6,10,0
CCOc1ccc(-c2oc3cc(Cl)ccc3c(=O)c2O)cc1OC,-11,78*,96*,20,-1
CCOc1ccc(-n2c(CCC(=O)O)ccc2-c2ccc(Br)cc2)cc1,33*,0,6,-7,1
Cc1cc(C)nc(-n2ncc3c2CC(C)CC3=O)n1 (centres undefined),0,0,1,-3,-1
CCN(CCCNC(=O)c1cc2c(=O)n(C)c3ccccc3c2s1)Cc1ccccc1,0,0,-1,-36*,-2
CC(=O)Nc1ccc(C)c([N+](=O)[O-])c1,-4,0,2,-4,0
COc1ccc(C)cc1-n1nnnc1SCC1CCCCO1 (centres undefined),8,0,18,-36*,-5
O=C(CCN1C(=O)c2ccccc2C1=O)N1CCOCC1,-10,0,4,-5,-6
O=C(CSc1nc(O)cc(=O)n1-c1ccc(Cl)c(Cl)c1)Nc1ccc(Cl)cc1Cl,-8,1,3,-1,-8
CCCC(=O)N1CCN(c2nc3c(OC)ccc(Cl)c3s2)CC1,4,0,0,31,5
COc1ccc(-c2noc(N3CCC(C(=O)N4CCN(c5cccc(OC)c5)CC4)CC3)n2)cc1,5,0,6,4,-3
O=c1c2sccc2n(Cc2cc(=O)n3ccccc3n2)c(=O)n1-c1cccc(C(F)(F)F)c1,2,-2,-3,-15,0
CCCCNS(=O)(=O)c1ccc(NC(=O)c2c(-c3ccccc3)noc2C)cc1,-2,0,27,-19,-7
CCOC(=O)COc1ccc(S(=O)(=O)Nc2ccc3c(c2)OCCO3)cc1,-8,2,33*,-20,-5
O=C(CCCN1C(=O)/C(=C\c2cccs2)SC1=S)Nc1ccc(C(=O)O)cc1,7,3,3,12,-2
